Assay results from PubChem BioAssay AID1851 (National Center for Advancing Translational Sciences (NCATS), 2009).
Values joined by “and” are separate entries in the source; they are usually repeats but may differ in a detail not shown here. Identical values can stand only once. Hit rate of the full screen: of about 16,000 compounds, about 5,700 (36%) were called active. Roughly 24% stayed inconclusive and do not appear here. The call rests on the fitted dose curve; in most records, active means well fitted curve in the direction sought with a large enough effect; inconclusive means small, poorly fitted or top-dose-only effect, or effect the other way; inactive means no such curve, though single readings can be large or run the other way. The list shows a part of the results.

Target: Cytochrome P450 1A2 (Homo sapiens) (UniProt P05177)
Assay: Cytochrome panel assay with activity outcomes
Conditions: recombinant CYP, pro-luciferin dealkylation, luminescence, p450-cyp1a2; series mostly up to 57.1 µM
On the % scale 0 is the no-effect control and ±100 the full control effect.

Chain of Cytochrome P450 1A2 (Homo sapiens) (P05177 whole entry, looked up): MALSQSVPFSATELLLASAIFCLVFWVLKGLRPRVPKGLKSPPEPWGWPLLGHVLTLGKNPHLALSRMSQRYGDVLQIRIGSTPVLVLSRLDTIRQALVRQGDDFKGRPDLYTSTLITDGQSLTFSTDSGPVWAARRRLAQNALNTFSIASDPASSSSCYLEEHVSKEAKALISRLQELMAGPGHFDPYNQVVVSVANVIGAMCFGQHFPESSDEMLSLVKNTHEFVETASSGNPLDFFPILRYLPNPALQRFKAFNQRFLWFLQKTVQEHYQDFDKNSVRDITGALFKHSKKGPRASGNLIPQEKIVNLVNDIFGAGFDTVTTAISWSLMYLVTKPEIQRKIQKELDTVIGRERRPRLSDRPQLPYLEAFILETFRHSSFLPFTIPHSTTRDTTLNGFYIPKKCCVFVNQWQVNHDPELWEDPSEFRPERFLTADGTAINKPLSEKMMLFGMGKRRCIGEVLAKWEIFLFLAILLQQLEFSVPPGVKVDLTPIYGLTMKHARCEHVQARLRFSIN

AC50, inactive:
CO[C@]1(NC(=O)CSCC#N)C(=O)N2C(C(=O)O)=C(CSc3nnnn3C)CS[C@H]21
N[C@H](C(=O)N[C@@H]1C(=O)N2C(C(=O)O)=C(Cl)CS[C@@H]12)c1ccccc1
Cc1ccc(S(=O)(=O)c2nc(S(=O)(=O)c3ccc(C)cc3)c(NCc3ccco3)s2)cc1
Cc1ccccc1CS(=O)(=O)CCC(=O)NCCCN1CCN(c2ccccc2F)CC1
COc1ccc(C(=O)Nc2cccc(/C(C)=N/NC(=O)c3ccc([N+](=O)[O-])cc3)c2)cc1OC
Cc1ccccc1-n1nc2c(c1NC(=O)c1c(-c3ccccc3Cl)noc1C)CSC2
Cc1nc(N=Nc2ccc(S(=O)(=O)O)cc2S(=O)(=O)O)c(COP(=O)(O)O)c(C=O)c1O
CS(=O)(=O)N1CCC2(CC1)CN(Cc1cc(C(F)(F)F)cc(C(F)(F)F)c1)C2
COC(=O)c1ccc(C(NC(=O)c2ccco2)[C@]2(C)C[C@H]2C2CCCCC2)cc1 (some centres undefined)
CSC(=N)N
COc1ccc(C(=O)N2CCC3(CC2)CCN(C(c2ccccc2)c2ccccc2)CC3)cc1
CCc1ccc(N2CC(C)Cn3c2nc2c3c(=O)n(CCN3CCOCC3)c(=O)n2C)cc1 (centres undefined)
CCS(=O)(=O)N1CCC(C(=O)NCC2CCCO2)CC1 (centres undefined)
CCOC(=O)c1cc(NC(=O)c2ccc(C)cc2)c(=O)oc1-c1ccccc1
Cc1c(CCO)c(=O)n(C)n1C(=O)c1ccc(F)cc1
CCCCCc1nnc(NC(=O)C(=O)OCC)s1
CCOc1ccc(N=C2NC(=O)C(CC(=O)O)S2)cc1 (centres undefined)
COc1ccccc1N(CC(=O)NCC1CCCO1)C(=O)CNS(=O)(=O)c1ccc(C)cc1 (centres undefined)
O=C(Nc1ccc(S(=O)(=O)N2CCOCC2)cc1)c1ccc(CN2CCc3ccccc3C2)cc1
Cc1cnc(CNc2ncncc2-c2c(C)noc2C)cn1
C=CCn1c(SCC(=O)Nc2c(C)n(C)n(-c3ccccc3)c2=O)nc2sc(C)c(-c3ccccc3)c2c1=O
Cc1cc(NC(=O)C2=C(O)c3ccccc3S(=O)(=O)N2C)no1
CCc1ccc(NC(=O)CS(=O)CC(=O)NCCCc2ccccc2)cc1 (centres undefined)
Cc1ccc(NC(=O)CN2C(=O)N/C(=C/c3ccc(C)o3)C2=O)cc1
COc1ccc(NC(=O)N2CCCC3(CCN(C(=O)c4cccc(F)c4)CC3)C2)cc1
COc1ccc2c(C=Nc3c(C)n(C)n(-c4ccccc4)c3=O)c(O)n(Cc3ccco3)c(=O)c2c1
CCn1ncc(/C=C/C(=O)NCc2cn(C)nc2C)c1C
COCC(=O)N1CCC2(CCN(Cc3ccccc3OC)CC2)CC1
NC(N)=NC(=O)Cc1c(Cl)cccc1Cl
C[C@H](N)C1CCC(C(=O)Nc2ccncc2)CC1 (some centres undefined)
O=C(Cn1c(C(F)(F)F)nc2ccccc21)c1ccc(F)cc1
COc1ccc(N2CCN(C(CNC(=O)C3CCCCC3)c3cccnc3)CC2)cc1 (centres undefined)
O=C(O)Cn1c(-c2ccccc2)nc2ccccc21
CCOC(=O)C(C)Sc1nnc(CNC(=O)c2ccc(OC)cc2)n1C1CCCCC1 (centres undefined)

AC50, active:
CSc1nc(-c2ccc(C)cc2)nc(C(Cl)Cl)n1 1.41 µM
CCCCC(=O)NCCc1c(Cc2ccccc2)[nH]c2ccccc12 3.16 µM
Cc1ccc(-c2[nH]n3c(=O)c4c(nc3c2C)CCCC4)cc1 2.51 µM
O=C(OCC#CCSc1nnc(-c2cccc3ccccc23)o1)c1ccco1 0.398 µM
O=S(=O)(N/N=C\c1ccc2c(c1)OCO2)c1ccc(Cl)cc1 10 µM
c1ccc2sc(N3CCN(Cc4ccc5c(c4)OCO5)CC3)nc2c1 1 µM
Cc1cccc(/C(N)=N/OC(=O)CCCN2C(=O)c3ccccc3C2=O)c1 15.8 µM
Cn1c(=O)c(-c2ccc(Cl)cc2)nc2cnc(OCc3ccccc3)nc21 0.794 µM
COCc1c(C(=O)OCC(=O)N2c3ccccc3NC(=O)C2(C)C)oc2ccccc12 0.562 µM
CC[C@H](NC(C)C)[C@H](O)c1ccc(O)c(O)c1 12.6 µM
COc1ccc2[nH]cc(CCNc3ncncc3-c3cccc(NS(C)(=O)=O)c3)c2c1 12.6 µM
COC(=O)CCC(=O)Nc1cccc(C(=O)Nc2cccc(Cl)c2)c1 4.47 µM
COc1ccc2c(c1)nc(SCC(=O)c1ccc(Br)s1)n2C 7.94 µM
O=C(O)NCc1ccccc1 (tested in a mixture with another compound) 3.16 µM
Cc1ccc(/C=C/C(=O)c2nc3ccccc3[nH]2)cc1 1.78 µM
COc1ccc(CNc2ccnc(-c3cccc(NS(C)(=O)=O)c3)n2)c(OC)c1 15.8 µM
COC(=O)CCC(=O)NNC(=O)CCCOc1ccc(Cl)cc1Cl 12.6 µM
O=C(Nc1nnc(SCc2c(Cl)cccc2Cl)s1)C1CCCO1 (centres undefined) 17.8 µM
O=C1C(=O)N(Cc2ccc(Cl)c(Cl)c2)c2ccccc21 12.6 µM
CN(Cc1ccco1)c1nc(-c2cccc(C#N)c2)nc2ccccc12 0.1 µM
COc1cccc(-c2nccc(-n3ccnc3)n2)c1 0.0316 µM
Cc1ccc(=O)n(-c2ccccc2)c1 31.6 µM
CC1CC2(CCCCC2)N2C(=O)C(=O)c3cccc1c32 (centres undefined) 2.24 µM
CCOc1ccccc1Oc1coc2cc(OC)ccc2c1=O 5.01 µM
COc1cccc(-c2nccc(NCc3cccc(C)c3)n2)c1 0.316 µM
CCCCOC(=O)Nc1ccccc1C(=O)OC 2 µM
CC(C)NC(=O)c1ccc2c(=O)n(Cc3ccco3)c(=S)[nH]c2c1 15.8 µM
CC(C)(C)C(=O)NC(=S)NCCc1ccccc1 7.08 µM
COc1ccc(-n2c(N)c(C(=O)NCc3ccco3)sc2=S)cc1 11.2 µM
O=C(Nc1nnc(-c2ccc(Cl)cc2)o1)Nc1ccccc1Cl 1.58 µM
O=C(NNC(=O)C1CC(c2cccnc2)=NO1)Nc1cccc(F)c1 (centres undefined) 14.1 µM
COC(=O)c1ccccc1NC(=O)c1cc2nc(C3CC3)cc(C(F)(F)F)n2n1 1.58 µM
COCCNc1nc(-c2ccccc2C(F)(F)F)nc2ccccc12 1.26 µM
COCCNc1nc(-c2ccccc2Cl)nc2ccccc12 0.126 µM
COCCNc1nc(-c2ccccc2OC)nc2ccccc12 0.794 µM
COCCNc1nc(-c2ccccc2C)nc2ccccc12 1.26 µM
CCCn1nnc(NC(=O)c2ccc(-c3cccc(Cl)c3)o2)n1 1.58 µM
Cn1ccnc1SCC(=O)Nc1sccc1C#N 3.16 µM
COc1ccc(CNc2ncncc2-c2cccc(NS(C)(=O)=O)c2)c(OC)c1 15.8 µM
COc1ccc(CNC(=O)c2csc(Cc3ccc(OC)cc3)n2)cc1 14.1 µM
Nc1c2c(nc3ccccc13)CCC[C@H]2O 10 µM
COc1ccc(-c2coc3cc(OC)cc(O)c3c2=O)cc1 3.16 µM
COc1ccc2[nH]cc(CCNc3cc(-c4ccccc4C(F)(F)F)ncn3)c2c1 10 µM
Cc1ccc(Nc2ncccc2C(=O)NCc2cccs2)c(C)c1 1 µM
CCc1ccc(C2=Nn3c(nnc3-c3cccs3)SC2)cc1 3.55 µM

activity, negative = inhibition, inactive:
O=C(O)C(Cc1ccccc1-c1ccccc1)C(=O)O -6.71% [at 11.4 µM]
Cc1ccc(S(=O)(=O)N[C@H]2COC(=O)C/C=C\[C@@H](C)COC(=O)C/C=C\[C@@H]2C)cc1 0.253% [at 11.4 µM] and 8.99% [at 11.4 µM]
CC(=O)OC[C@H]1O[C@@H](O/N=C\[C@@H](C)[C@H](OCc2ccccc2)C(C)C)[C@H](OC(C)=O)[C@@H](OC(C)=O)[C@H]1OC(C)=O -8.7% [at 11.4 µM]
CC(C)[C@@H](OCc1ccccc1)[C@H](C)/C=N\O[C@@H](C)c1cn([C@H](CO)Cc2ccccc2)nn1 -2.54% [at 11.4 µM] and -7.97% [at 11.4 µM]
N[C@H](C(=O)O)[C@H](N)C(=O)O -13.3% [at 11.4 µM]
O=C(O)CSc1ccn(Cc2ccccc2)c1 -14.3% [at 11.4 µM]
O=C(O)[C@@H](O)c1ccc(F)cc1 -12.3% [at 11.4 µM]
CN(C(=O)c1ccncc1)c1ccccc1 -13.8% [at 11.4 µM]
CC(=O)OC[C@H]1O[C@@H](ON=C(C)C)[C@H](OC(C)=O)[C@@H](OC(C)=O)[C@H]1OC(C)=O -5.84% [at 11.4 µM]
C[C@@H]1CN2[C@H](c3ccc(Br)cc3)[C@H](C)CC[C@H]2C(=O)O1 -6.13% [at 11.4 µM]
Nc1ccccc1S(N)(=O)=O -0.711% [at 25.6 µM]
CO[C@@H]1/C=C\CC(=O)N[C@@H](C)C(=O)OC[C@@H](OC)[C@H](C)/C=C\CC(=O)OC[C@H]1C -4.89% [at 11.4 µM]
CC(C)(CN)CN 2.94% [at 11.4 µM]
O=C(O)[C@@H]1CCCN1Cc1c[nH]c2ccccc12 -13.1% [at 11.4 µM]
Cc1c(N(C)CS(=O)(=O)O)c(=O)n(-c2ccccc2)n1C -11.4% [at 25.6 µM]
